NALP1 inh – NALP1 inflammasome inhibitors in reconstituted yeast, colorimetric, S. cerevisiae, triplicate retest; S. cerevisiae NALP1/ASC/caspase-1 growth, X-gal OD620, 72 h; 280,000 tested, 0.61% active; AID 2071, 2009; inhibition, % at 10 µM; in the data active = inhibition mostly above about 24%, no sharp cut-off; inactive = mostly below about 32%
NLRP3 yeast inh – NALP3 inflammasome inhibitors in reconstituted yeast, primary screen, luminescence, uHTS; Yeast reconstituted NLRP3/ASC/caspase-1, beta-gal luminescence, 24 h; inhibition, % at 10 µM; 330,000 tested, 0.39% active; AID 2825, 2010;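 active = inhibition of 50% or more; inactive = inhibition below 50%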;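 note: plate controls were induced DMSO wells for no effect and uninduced yeast grown without galactose for full effect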
tim10-1 inh – growth inhibitors of tim10-1 mutant yeast, primary screen, luminescence, uHTS; S. cerevisiae tim10-1 ts strain growth, BacTiter-Glo, 24 h; inhibition, % at 20 µM; 330,000 tested, 2.2% active;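 active = inhibition of at least 40%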;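 note: mutant grown at 25 °C; 0% = DMSO wells with yeast and 100% = wells holding no yeast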
tim23-1 inh – growth inhibitors of tim23-1 mutant yeast, primary screen, luminescence, uHTS; S. cerevisiae tim23-1 growth, BacTiter-Glo luminescence, 24 h; inhibition, % at 20 µM; 330,000 tested, 1.3% active; AID 463212, 2010;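 active = growth inhibition of the mutant yeast at or above 50%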;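 note: temperature-sensitive mutant grown at 25 °C; plate controls were DMSO-treated mutant yeast for no effect and medium wells lacking yeast for full effect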
TIM10 inh – growth inhibitors of isogenic TIM10 control yeast, primary screen, counter-screen for tim10-1 yeast inhibitor project, luminescence, uHTS; S. cerevisiae TIM10 strain growth, BacTiter-Glo luminescence, 24 h; inhibition, % at 10 µM; 330,000 tested, 1.4% active;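 active = inhibition of 40% or more at the single tested concentration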;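 note: wild-type TIM10 isogenic control strain grown at permissive 25 °C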
PfHsp90 yeast 2 – growth inhibition of PfHsp90-expressing yeast, primary screen, antimalarial PfHsp90 inhibitor project, S. cerevisiae, BacTiter-Glo luminescence, single point, set 2; BacTiter-Glo ATP, 48 h; yeast lacking PDR1 and PDR3 efflux regulators; AID 504621, 2011; inhibition, % at 9.4 µM; 310,000 tested, 0.32% active;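 active = every replicate shows inhibition above about 80%, whatever the replicate mean, limit read from the data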;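 note: 0% = DMSO neutral controls and 100% = 20 µM radicicol positive controls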
tim10-1 conf – growth inhibitors of tim10-1 mutant yeast, confirmation, single concentration, luminescence, S. cerevisiae | shares compounds with tim10-1 inh | S. cerevisiae tim10-1 ts strain growth, BacTiter-Glo, 24 h | inhibition, % at 20 µM | 7,400 tested, 56% active | AID 463213, 2010;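 active = inhibition of yeast growth at or above a set limit in either of two repeat tests at 20 µM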;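 note: tim10-1 mutant grown at permissive 25 °C to find synthetic lethal compounds; 0% = DMSO yeast wells and 100% = medium wells without yeast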
tim10 confirm – growth inhibitors of wild-type TIM10 yeast, confirmation, counter-screen for tim10-1 synthetic lethality project, single concentration, luminescence, S. cerevisiae; 4,600 tested, 63% active; AID 463215, 2010; S. cerevisiae tim10 strain growth, BacTiter-Glo luminescence, 24 h; inhibition, % at 10 µM; shares compounds with TIM10 inh;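 active = inhibition of yeast growth at or above a set limit in either of two replicates at 10 µM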;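 note: this counterscreen used the strain with wild-type TIM10; 0% = yeast with DMSO and 100% = medium wells lacking yeast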
tim23-1 conf – tim23-1 mutant yeast growth inhibitors, confirmation, luminescence, single concentration | inhibition, % at 20 µM | 4,400 tested, 83% active | shares compounds with tim23-1 inh | AID 463218, 2010 | S. cerevisiae tim23-1 growth, BacTiter-Glo luminescence, 24 h;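 active = inhibition above about 39% in either of two replicate wells at 20 µM, limit read from the data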;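 note: temperature-sensitive tim23-1 mutant grown at 25 °C; 0% = DMSO wells with yeast and 100% = medium wells without yeast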
Active calls of the source: *; · = no result given. Most compounds without a hit are left out; they make up all but 4.1% or so of the library.

SMILES	NALP1 inh	NLRP3 yeast inh	tim10-1 inh	tim23-1 inh	TIM10 inh	PfHsp90 yeast 2	tim10-1 conf	tim10 confirm	tim23-1 conf
Cc1cccc(NC2=C/C(=N/S(=O)(=O)c3cccs3)c3ccccc3C2=O)c1	20	·	·	·	·	-4	·	·	·
CCOC(=O)C1=C(C)N=C2SC(C(=O)OC)=CC(=O)N2C1c1ccc(OC)cc1 (stereo not given)	1	33	69*	75*	71*	-6	78*	75*	60*
Nc1ncnc2c1ncn2[C@@H]1O[C@H](COP(=O)(O)OP(=O)(O)OP(=O)(O)O)[C@@H](O)[C@H]1O	·	2	84*	84*	70*	88*	80*	68*	87*
CC(C)(C)c1cc(-c2csc(Nc3ccccc3)[n+]2Cc2ccc(C(=O)O)cc2)cc(C(C)(C)C)c1O	-19	-20	46*	54*	38	-137	57*	·	53*
Cc1cc(NC(=O)Nc2cccc(Cl)c2)n(-c2ccccn2)n1	11	29	54*	70*	29	-3	41*	·	76*
N#C/C(=C\c1ccccc1)C(=O)N(c1ccccn1)C1CCCCC1	46	29	49*	71*	58*	-74	70*	67*	58*
COc1ccc(Nc2nc(N)nc(CSC(=S)N3CCCCC3)n2)cc1	-3	-5	37	25	35	-5	·	·	·
CC(C)(Oc1ccc(Cl)cc1)C(=O)NCCN1C(=O)S/C(=C/c2cccnc2)C1=O	18	11	48*	53*	51*	34	44*	-38	48*
CCCn1c(NC(=O)c2cccc(S(=O)(=O)N3CCCC3)c2)nc2ccccc21	3	10	41*	50*	40	8	27	·	58*
COc1ccc(CCNc2oc(-c3ccccc3OC)nc2C#N)cc1OC	40	17	1	33	1	-3	·	·	·
N/C(Cc1ccc([N+](=O)[O-])cc1)=N\OC(=O)c1ccco1	-7	11	21	26	27	-24	·	·	·
CCCn1c(/N=C/c2c[nH]c3ccccc23)nc2ccccc21	3	14	26	37	2	11	·	·	·
Cc1cc(NCCCn2ccnc2)n2nc(-c3ccc(Cl)cc3)cc2n1	3	12	23	24	13	-35	·	·	·
COc1ccc(OC)c(/C=c2\sc3nc(-c4cccs4)nn3c2=O)c1	46	8	49*	53*	28	7	37*	·	47*
Nc1cc(-c2ccc(OC(F)(F)F)cc2)nn1-c1ccc(Cl)c(Cl)c1	8	1	46*	57*	9	·	62*	·	61*
COc1cccc(OC)c1C(=O)OCC(=O)NC1CCCCCC1	·	13	13	24	-16	3	·	·	·
S=C(NCCN1CCOCC1)N/N=C/c1cccs1	-18	15	-2	-3	12	-11	·	·	·
COc1ccc(-c2sc3cc4c(cc3c2C#Cc2ccc(N)cc2)OCO4)cc1	·	18	22	37	13	9	·	·	·
COc1ccc(/C(N)=N/OC(=O)c2cccc([N+](=O)[O-])c2)cc1	-15	7	42*	66*	32	-41	54*	·	74*
CN(c1ccccc1)S(=O)(=O)c1ccc(NC(=O)c2ccccc2)cc1	24	35	4	43	-2	-8	·	·	·
CCN1c2ccccc2NC2C1C(C(C)=O)C(=O)N2c1ccc(Cl)cc1 (stereo not given)	3	26	62*	69*	52*	-5	53*	39*	50*
Cc1cccc(COc2ccccc2C(=O)OCC(=O)N(C)c2c(N)n(Cc3ccccc3)c(=O)[nH]c2=O)c1	8	8	6	8	18	-5	·	·	·
CCOC(=O)c1cnc(-n2nc(C)cc2C)nc1NC(C)c1ccccc1 (stereo not given)	-8	23	44*	54*	53*	·	30	57*	45*
O=c1oc(-c2ccccc2Cl)nc2ccsc12	-4	10	44*	70*	34	1	35*	·	60*
Nc1nc(COc2ccccc2)cs1	-16	8	7	9	-5	·	·	·	·
SMILES	NALP1 inh	NLRP3 yeast inh	tim10-1 inh	tim23-1 inh	TIM10 inh	PfHsp90 yeast 2	tim10-1 conf	tim10 confirm	tim23-1 conf
CCOC(=O)C1=C(CC)Nc2ccccc2N=C1NC(=O)Nc1ccc(Cl)c(Cl)c1	-1	10	79*	76*	70*	104*	71*	-25	72*
Cc1ccc(CNS(=O)(=O)c2ccc(CN3C(=O)c4cccnc4C3=O)cc2)o1	31	-2	-5	-1	4	13	·	·	·
O=C(CN1C(=O)COc2ccccc21)Nc1ccc(N2CCOCC2)cc1	1	9	-12	4	14	-6	·	·	·
Cc1ccc(NC(=O)CCOc2ccccc2C)cc1C	10	37	23	28	8	-11	·	·	·
O=C(NC(=S)NNC(=O)c1ccccc1[N+](=O)[O-])c1ccccc1	6	0	41*	50*	51*	18	52*	56*	53*
Cc1ccc(/C(N)=N/OC(=O)CCC2CCCCC2)cc1	-2	-1	60*	77*	83*	·	44*	82*	71*
CC1CCCCC1NC(=O)CCCn1c(=S)[nH]c2ccccc2c1=O (stereo not given)	-11	22	8	3	-23	·	·	·	·
O=C(Nc1cccnc1)c1ccc([N+](=O)[O-])o1	21	15	-5	10	-29	8	·	·	·
CC(=O)N(C(C)=O)N1C(=O)/C(=C/c2ccc(Cl)cc2)SC1=S	-20	-10	64*	75*	57*	114*	58*	80*	39*
CCOc1ccc(S(=O)(=O)N2CCCCC2)cc1NC(=O)c1ccccc1	·	·	·	·	·	11	·	·	·
COc1ccccc1NC(=O)COC(=O)/C=C/c1ccc(OC)c(OC)c1	·	9	12	17	16	2	·	·	·
Cc1cc(C)c(S(=O)(=O)c2ccccc2)c(OC(=O)c2ccc(Cl)cc2Cl)n1	10	3	46*	74*	52*	19	42*	-8	76*
O=C(NC(=S)Nc1ccccc1N1CCOCC1)c1ccccc1F	19	10	52*	57*	39	-69	44*	·	55*
Cc1ccc(-c2cc(-c3cccc(F)c3)n[nH]2)c(O)c1	6	25	58*	59*	48*	6	51*	-5	21

From PubChem
